From PubChem BioAssay (EPA / NIEHS)
The source made the active and inactive calls. How the source made its calls: active means hit-call score of the fitted dose curve at least 0.9, where 1 is the maximum; inactive means score below 0.9.

Assays:
[1] = ATG_CRE_CIS: Attagene CIS-FACTORIAL HepG2 Assay for human cAMP Responsive Element (CRE) binding protein 3 (AID 2282926); details: HepG2 CRE cis-reporter, Attagene multiplexed mRNA; actives raise or lower the signal
How it was run: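 Assay format: transient reporter transfection of HepG2, 24 h treatment, total RNA isolation with DNase I step. Reporter abundance read by fluorescence after PCR and capillary separation; DMSO-normalised gain or loss fitting.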

[2] = target: CCAAT/enhancer-binding protein beta (Homo sapiens) (UniProt P17676); assay: ATG_C_EBP_CIS: Attagene CIS-FACTORIAL HepG2 Assay for human CCAAT/Enhancer Binding Protein (C/EBP) beta (AID 2282927); details: HepG2 Attagene cis-factorial transcription factor reporter; actives raise or lower the signal
Sequence of CCAAT/enhancer-binding protein beta (Homo sapiens) (P17676 whole entry, looked up): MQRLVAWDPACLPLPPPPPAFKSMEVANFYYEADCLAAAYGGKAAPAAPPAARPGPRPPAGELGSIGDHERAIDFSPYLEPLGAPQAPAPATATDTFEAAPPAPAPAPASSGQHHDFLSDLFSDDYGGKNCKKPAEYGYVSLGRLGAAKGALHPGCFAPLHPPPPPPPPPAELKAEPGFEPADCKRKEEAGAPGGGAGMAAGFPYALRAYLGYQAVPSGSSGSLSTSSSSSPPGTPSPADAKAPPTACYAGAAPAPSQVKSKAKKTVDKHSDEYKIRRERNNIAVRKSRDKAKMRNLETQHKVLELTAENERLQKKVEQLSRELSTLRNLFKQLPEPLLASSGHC
How it was run: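 RT-PCR/capillary electrophoresis fluorescence of reporter mRNA, 24 h post-dose, in HepG2 cells carrying transfected cis-promoter reporter units. Bidirectional curve fitting against DMSO baseline captures gain or loss of signal.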

[3] = ATG_CMV_CIS: Attagene CIS-FACTORIAL HepG2 Assay for human CMV (Internal Marker) (AID 2282928); details: HepG2 CMV promoter reporter, transcription factor profiling; actives raise or lower the signal;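 further: endpoint acts as a background internal control marker rather than a target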
How it was run: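 Fluorescence intensity of RT-PCR-derived reporter fragments, resolved by capillary electrophoresis, gives the signal. HepG2 liver cells bearing transfected cis-element reporters were treated 24 h; activity in either direction was fit relative to DMSO-treated controls.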

[4] = ATG_DR4_LXR_CIS: Attagene CIS-FACTORIAL HepG2 Assay for human Liver X Receptor (LXR), DR4 submotif (AID 2282929); details: HepG2 Attagene DR4 cis-reporter, mRNA transcription; actives raise or lower the signal
How it was run: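 Cells were transfected with multiple reporter transcription units, exposed to chemicals for 24 hours, then lysed for RNA. Reporter mRNA induction was measured by RT-PCR with capillary electrophoresis detection and fitted in both directions relative to DMSO.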

[5] = ATG_AP_1_CIS: Attagene CIS-FACTORIAL HepG2 Assay for human Activator Protein 1 (AP-1) (AID 2282931); details: HepG2 Attagene cis-factorial AP-1 reporter mRNA; actives raise or lower the signal
How it was run: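 Endogenous transcription-factor activity in human HepG2 liver cells is read through a cis-promoter reporter transcript, sampled 24 h after dosing. Detection uses RT-PCR with capillary electrophoresis; values come from bidirectional fitting relative to DMSO.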

[6] = ATG_AP_2_CIS: Attagene CIS-FACTORIAL HepG2 Assay for human Activator Protein 2 (AP-2) (AID 2282932); details: HepG2 AP-2 cis-reporter, Attagene transcription factor profiling; actives raise or lower the signal
How it was run: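 Cells (HepG2) transfected with promoter-driven reporter constructs, treated 24 h. Total RNA reverse-transcribed, reporter cDNA PCR-amplified, FAM-labelled by primer extension, digested, resolved by capillary electrophoresis. Activity fitted both directions versus DMSO.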

[7] = ATG_BRE_CIS: Attagene CIS-FACTORIAL HepG2 Assay for human Bone Morphogenetic Protein (BMP) Response Element (BRE) (AID 2282933); details: HepG2 BMP response element reporter, Attagene transcription factor profiling; actives raise or lower the signal
How it was run: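 Transient MRTU transfection of human HepG2 liver cells; 24 h compound treatment; total RNA isolated, reverse-transcribed, PCR-amplified, 6-FAM labelled, HpaI-cut, capillary electrophoresis. DMSO = negative control/baseline, bidirectional fit.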

[8] = target: Transcription factor E2F1 (Homo sapiens) (UniProt Q01094); assay: ATG_E2F_CIS: Attagene CIS-FACTORIAL HepG2 Assay for human E2F Transcription Factor 1 (AID 2282935); details: HepG2 Attagene cis-reporter, E2F reporter RNA transcripts; actives raise or lower the signal
Sequence of Transcription factor E2F1 (Homo sapiens) (Q01094 whole entry, looked up): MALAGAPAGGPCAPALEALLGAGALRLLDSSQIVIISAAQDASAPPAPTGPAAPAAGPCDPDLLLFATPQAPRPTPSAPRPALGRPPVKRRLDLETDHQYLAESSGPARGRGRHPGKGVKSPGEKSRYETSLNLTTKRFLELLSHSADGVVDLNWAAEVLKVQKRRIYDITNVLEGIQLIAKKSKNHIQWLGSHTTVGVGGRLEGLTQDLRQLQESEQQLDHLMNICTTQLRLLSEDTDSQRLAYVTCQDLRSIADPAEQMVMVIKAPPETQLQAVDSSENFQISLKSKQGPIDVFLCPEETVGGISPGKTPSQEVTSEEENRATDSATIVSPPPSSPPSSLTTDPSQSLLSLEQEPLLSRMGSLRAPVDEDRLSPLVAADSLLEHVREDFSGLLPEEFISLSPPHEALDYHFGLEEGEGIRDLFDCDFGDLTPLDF
How it was run: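 First, HepG2 cells were transfected with reporter transcription units. Next, they were dosed for 24 h. Then RNA was isolated, converted to cDNA, PCR-amplified, FAM-labeled, HpaI-digested and analyzed by capillary electrophoresis.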

[9] = ATG_E_Box_CIS: Attagene CIS-FACTORIAL HepG2 Assay for human Enhancer Box (E-box) (AID 2282936); details: HepG2 E-box cis-reporter transcription, actives raise or lower the signal
How it was run: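 Endogenous transcription factor activity was sensed in human HepG2 liver cells through transfected cis-promoter reporter units. After 24 h of dosing, total RNA was reverse-transcribed and reporter cDNA resolved by capillary electrophoresis.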

[10] = ATG_M_61_CIS: Attagene CIS-FACTORIAL HepG2 Assay for M61 Transcription Factor (Internal Marker) (AID 2282937); details: HepG2 Attagene CIS-FACTORIAL M61 internal marker reporter; actives raise or lower the signal
How it was run: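 Cells were transfected with reporter units under cis-regulatory promoters, treated with chemicals for 24 h, then lysed for RNA. Reporter transcripts were quantified by RT-PCR and capillary electrophoresis, and activity was fitted bidirectionally against DMSO.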

[11] = ATG_EGR_CIS: Attagene CIS-FACTORIAL HepG2 Assay for human Early Growth Response 1 (EGR1) (AID 2282938); details: HepG2 Attagene CIS-FACTORIAL EGR reporter mRNA; actives raise or lower the signal
How it was run: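 Endogenous TF activity in HepG2 liver cells was gauged through cis-promoter reporter constructs transiently transfected. After 24 h dosing, reporter mRNA was quantified by RT-PCR and capillary electrophoresis, and curves fitted in both directions versus DMSO.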

[12] = ATG_M_19_CIS: Attagene CIS-FACTORIAL HepG2 Assay for M19 Transcription Factor (Internal Marker) (AID 2282939); details: HepG2 Attagene CIS-FACTORIAL M19 internal marker reporter; actives raise or lower the signal
How it was run: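 Transfect HepG2 with MRTU reporter library → dose chemical, 24 h → isolate total RNA, reverse-transcribe with oligo(dT) → PCR, 6-FAM label, HpaI cut (2 h, 37 C) → capillary electrophoresis. Bidirectional fit vs DMSO.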

[13] = ATG_ERE_CIS: Attagene CIS-FACTORIAL HepG2 Assay for Estrogen Response Element (ERE) (AID 2282940); details: HepG2 ERE cis-reporter, Attagene RNA transcript; actives raise or lower the signal
How it was run: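 Transient MRTU transfection of human HepG2; cis-element promoters; 24 h dosing; total RNA → RT (oligo dT) → PCR → 6-FAM primer extension → HpaI digest → CE fluorescence. Bidirectional fit, DMSO baseline.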

[14] = ATG_Ets_CIS: Attagene CIS-FACTORIAL HepG2 Assay for human Erythroblast Transformation Specific (ETS) (AID 2282941); details: HepG2 ETS cis-reporter transcription, actives raise or lower the signal
How it was run: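 Multiplexed reporter transcript profiling: HepG2, 24 h treatment, total RNA to cDNA, PCR, 6-FAM labelling, HpaI cut, capillary electrophoresis. Gain- or loss-of-signal fitted against DMSO.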

[15] = target: Hepatocyte nuclear factor 3-beta (Homo sapiens) (UniProt Q9Y261); assay: ATG_FoxA2_CIS: Attagene CIS-FACTORIAL HepG2 Assay for human Forkhead box A2 (FOXA2) (AID 2282942); details: HepG2 cis-reporter transcription factor activity, 24 h; actives raise or lower the signal
Sequence of Hepatocyte nuclear factor 3-beta (Homo sapiens) (Q9Y261 whole entry, looked up): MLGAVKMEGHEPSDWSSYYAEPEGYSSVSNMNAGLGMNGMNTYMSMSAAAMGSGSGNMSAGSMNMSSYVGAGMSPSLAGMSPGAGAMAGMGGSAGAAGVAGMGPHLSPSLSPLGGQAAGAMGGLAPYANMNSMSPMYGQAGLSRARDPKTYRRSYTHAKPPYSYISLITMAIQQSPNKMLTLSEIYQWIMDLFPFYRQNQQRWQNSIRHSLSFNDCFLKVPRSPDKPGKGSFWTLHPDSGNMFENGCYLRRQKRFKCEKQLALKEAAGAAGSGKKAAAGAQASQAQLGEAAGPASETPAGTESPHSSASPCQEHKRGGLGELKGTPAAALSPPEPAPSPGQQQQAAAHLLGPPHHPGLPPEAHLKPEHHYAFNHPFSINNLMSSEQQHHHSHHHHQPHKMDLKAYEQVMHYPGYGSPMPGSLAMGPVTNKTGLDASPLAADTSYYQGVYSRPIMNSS
How it was run: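 Endogenous transcription factor activity was read in HepG2 cells carrying transiently transfected cis-promoter reporter units. After 24 h dosing, reporter mRNA was quantified by RT-PCR and capillary electrophoresis, and values fitted bidirectionally versus DMSO.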

[16] = ATG_FoxO_CIS: Attagene CIS-FACTORIAL HepG2 Assay for human Forkhead box O (FoxO) (AID 2282943); details: HepG2 Attagene cis-reporter, FoxO element, mRNA; actives raise or lower the signal
How it was run: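 HepG2 cells transiently transfected with cis-promoter-driven multiple reporter transcription units; 24 h after chemical dosing, reporter mRNA quantified by RT-PCR, fluorescent primer extension, HpaI digestion and capillary electrophoresis. Bidirectional fitting versus DMSO baseline.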

[17] = ATG_GATA_CIS: Attagene CIS-FACTORIAL HepG2 Assay for human GATA Binding Protein (AID 2282944); details: HepG2 GATA cis-element reporter, Attagene multiplex mRNA; actives raise or lower the signal
How it was run: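 Transient MRTU transfection, HepG2, 24 h compound exposure. Total RNA → oligo(dT) RT → PCR → 6-FAM primer extension → HpaI cut → CE. Bidirectional fit vs DMSO.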

[18] = ATG_GLI_CIS: Attagene CIS-FACTORIAL HepG2 Assay for human Zinc Finger Protein GLI1 (AID 2282945); details: HepG2, Attagene cis-factorial reporter mRNA, GLI element; actives raise or lower the signal
How it was run: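 HepG2 cells transiently transfected with cis-promoter multiplexed reporter units report endogenous transcription factor activity. After 24 h chemical exposure, reporter mRNA was quantified by RT-PCR, 6-FAM labelling, HpaI digestion and capillary electrophoresis, with bidirectional fitting against DMSO.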

[19] = target: Retinoic acid receptor alpha (Homo sapiens) (UniProt P10276); assay: ATG_DR5_RAR_CIS: Attagene CIS-FACTORIAL HepG2 Assay for human Retinoic Acid Receptor Alpha (RARE), DR5 submotif (AID 2282934); details: HepG2 Attagene cis-factorial RARE DR5 reporter, mRNA; actives raise or lower the signal
Sequence of Retinoic acid receptor alpha (Homo sapiens) (P10276 whole entry, looked up): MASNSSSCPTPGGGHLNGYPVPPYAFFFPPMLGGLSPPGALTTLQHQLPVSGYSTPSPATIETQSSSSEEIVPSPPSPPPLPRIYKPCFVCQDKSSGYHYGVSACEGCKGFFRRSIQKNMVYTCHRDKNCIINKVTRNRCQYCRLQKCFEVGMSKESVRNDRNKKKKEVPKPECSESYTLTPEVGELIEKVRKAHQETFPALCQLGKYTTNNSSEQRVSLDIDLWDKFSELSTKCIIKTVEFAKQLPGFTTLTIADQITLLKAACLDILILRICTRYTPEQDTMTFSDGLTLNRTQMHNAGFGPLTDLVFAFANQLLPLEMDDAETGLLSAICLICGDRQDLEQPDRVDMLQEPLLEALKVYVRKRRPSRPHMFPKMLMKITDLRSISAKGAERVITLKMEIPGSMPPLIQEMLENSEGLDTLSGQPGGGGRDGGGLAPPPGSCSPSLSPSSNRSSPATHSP
How it was run: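 HepG2 cells transiently transfected with multiplexed reporter units under cis (DR5 RARE) promoters, so endogenous transcription factor activity is measured. After 24 h compound exposure, reporter mRNA is quantified by RT-PCR with fluorescent labelling and capillary electrophoresis; bidirectional fitting versus DMSO.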

Measured: AC50

CCn1c2ccccc2c2cc(N)ccc21
active: [3] 31.7 µM | [7] 100 µM
not listed: [19]
inactive: all other assays above

O=C(O)CCCCCCCC(=O)O
not listed: [8] | [13] | [16]
inactive: all other assays above

CC(C)c1cccc(O)c1
active: [13] 104 µM
not listed: [7] | [17] | [19]
inactive: all other assays above
